# High-throughput results as filed in PubChem.
# Only a selection was taken, and hits are over-represented in it overall.
# Sm TGR block: inhibitors of Schistosoma mansoni thioredoxin glutathione reductase; purified TGR, DTNB reduction, TNB absorbance 405 nm; Potency, µM (top dose mostly 114 µM), usual class: inhibitors; AID 485364; 3% of 360,000 active; Q962Y6; note: nearly all actives have a fitted effect of over 60% in size
#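 First, TGR (20 nM dispensed) and NADPH were mixed with compound. Second, a 15 min room-temperature incubation followed. Third, further NADPH and then DTNB were added to start the reaction. Finally, TNB absorbance was monitored kinetically.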
# TbPYK inhibitor: blocks Trypanosoma brucei pyruvate kinase | TbPYK enzyme, Kinase-Glo Plus ATP luminescence, 45 min | 0.12% of 410,000 active | Q57TT1 | AID 624173 | Potency, µM (doses to about 76.8 µM), actives largely listed as inhibitors; note: nearly all actives have a fitted effect of over 50% in size
#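 TbPYK + substrate in 50 mM TEA pH 7.2, 100 mM KCl, 10 mM MgCl2, 0.05% BSA, 0.01% Tween-20; cpd pinned; ADP 130 uM final; 45 min RT; Kinase-Glo Plus 10 min; luminescence endpoint.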
# LmPK inhibitor: LmPK (Leishmania mexicana) enzyme inhibition; Q27686; purified LmPK, Kinase-Glo ATP luminescence, 1 h; Potency, µM (highest dose often 57.5 µM), hits mostly inhibitors; 0.37% of 290,000 active; AID 1721
#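 qHTS format; LmPK 0.1 nM; substrates PEP 0.5 mM and ADP 0.1 mM. One-hour room-temperature incubation, then coupled luciferase luminescence; 0.5 nM enzyme wells mark activation.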
# Shiga toxin inh: Shiga toxin inhibition | Vero cells, Shiga toxin protein synthesis inhibition reporter | inhibition, % at 38.7 µM | 9.2% of 290,000 active | AID 2315; in the data active = inhibition mostly above about 28%, no sharp cut-off; inactive = mostly below about 43%
# FBPA Giardia inh: inhibitors of Giardia lamblia fructose-1,6-bisphosphate aldolase | AID 2451 | purified Giardia FBPA | Potency, µM (titrated, usually from 59.6 µM), usual class: inhibitors | A8B2U2 | 0.71% of 290,000 active; note: nearly all actives have a fitted effect of over 55% in size
# Target sequence (A8B2U2 whole entry, looked up): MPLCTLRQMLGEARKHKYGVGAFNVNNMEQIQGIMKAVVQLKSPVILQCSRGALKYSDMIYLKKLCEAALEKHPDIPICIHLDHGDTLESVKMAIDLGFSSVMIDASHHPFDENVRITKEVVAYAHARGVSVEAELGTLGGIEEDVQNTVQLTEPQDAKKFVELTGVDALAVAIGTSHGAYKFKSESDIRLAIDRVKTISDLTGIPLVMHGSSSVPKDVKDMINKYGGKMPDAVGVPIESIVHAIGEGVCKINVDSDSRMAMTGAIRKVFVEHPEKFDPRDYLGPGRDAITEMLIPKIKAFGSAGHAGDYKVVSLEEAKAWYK
#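 40 nM FBPA preincubated 10 min at RT with compound (up to 57.5 uM final), then substrate plus GAPDH/TPI/NAD/arsenate coupling and diaphorase/resazurin added. Fluorescence read after 20 min at RT, 525/598 nm.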
# CHX counter: counter-screen hit for Shiga toxin inhibitors, cycloheximide; cell reporter, cycloheximide protein synthesis inhibition counterscreen; max response, %; 12% of 300,000 active; in the data active = max response mostly above about 13%, no sharp cut-off; inactive = mostly below about 14%; note: read at 38.3 µM for the half of the compounds with a filed dose
# Hits are given with their value; - = inactive; ? = inconclusive; . = no result given; [ ] = remark or other dose. Unless noted, calls come from the whole dose curve; as a rule, active = well fitted curve in the direction sought with a large enough effect; inconclusive = small, poorly fitted or top-dose-only effect, or another doubt; inactive = no such curve, though single readings can be large; an effect the other way counts as inactive or inconclusive.
SMILES,Sm TGR block,TbPYK inhibitor,LmPK inhibitor,Shiga toxin inh,FBPA Giardia inh,CHX counter
O=C(CSc1nc2ccccc2[nH]1)c1ccc2c(c1)OCO2,-,-,-,91.0,-,57.2
COC(=O)C(CC(=O)c1ccc(Cl)cc1)c1ccc(C(C)C)cc1 (centres undefined),-,-,-,70,-,37
Fc1ccc(NC(=S)N/N=C/c2ccc(F)c(F)c2)cc1,-,-,-,-,-,29
Cc1ccc(-c2nnc(-c3ccccc3)o2)cc1Br,.,-,.,.,.,.
O=C(NCCOCCn1c(=O)oc2ccccc21)Nc1ccc(Cl)cc1,-,-,.,.,.,.
Cc1occc1C(=O)NCCCc1ccccc1,?,-,-,-,-,25
O=C(c1ccc(S(=O)(=O)Cc2cc(F)ccc2F)c([N+](=O)[O-])c1)N1CCCCC1,8.91µM,-,-,-,-,-
CCOc1ccccc1CN(CCc1ccc2c(c1)OCO2)Cc1ccc(CC)cc1,-,-,.,.,.,.
Cc1cc2nn(-c3cccc4ccccc34)nc2cc1NC(=O)c1cccs1,-,-,-,-,-,-
Cc1cccc(CCNC(=O)c2nnc(Cc3ccc(Cl)cc3)o2)c1,-,-,-,-,-,-
CC(C)[C@H](NC(=O)[C@@H]1CSC2c3ccccc3C(=O)N21)C(=O)NCc1ccncc1 (some centres undefined),-,-,-,-,-,-
COc1cc2c(cc1NC(=S)Nc1ccccc1C)oc1ccccc12,-,-,-,91,-,33
O=C(O)COc1ccc(-c2nccc(-c3ccccn3)n2)cc1,-,-,-,-,?,-
Cc1ccc(CNC(=O)c2sc3nc(C)cc(C)c3c2-n2cccc2)cc1,-,-,.,.,.,.
O=C(c1nnsc1S(=O)(=O)c1ccc(Cl)cc1)N1CCOCC1,11.2µM,-,-,45.4,-,28.1
O=C(CCC1CCCN(C(=O)Cc2cccc(F)c2)C1)N1CCN(c2ccccn2)CC1 (centres undefined),-,-,-,70.6,-,49.9
Cc1ccc(NC(=O)c2ccc3c(=O)n4c(nc3c2)CCCCC4)cc1F,-,-,-,-,-,-
CCCCNC(=O)NC12CC3CC(CC(C3)C1)C2,-,-,-,-,-,-
Cc1cccc(NC(=O)C2CCC(CNS(=O)(=O)c3csc(C(N)=O)c3)CC2)c1C (centres undefined),-,-,.,.,.,.
Cc1oc2ncnc(N3CCCCC3)c2c1C(=O)Nc1cccc(Cl)c1C,-,-,.,.,.,.
Cn1c(CN2CCCCC2)nc2cc(NC(=O)c3ccc(F)cc3)ccc21,-,-,-,-,-,34
CC1(CC(=O)N/N=C/c2ccc(-c3ccc(C(=O)O)cc3)o2)OCCO1,-,-,-,-,-,-
CCc1ccccc1NC(=O)Cn1c(=O)nc(-c2ccccc2)c2ccccc21,-,-,.,.,.,.
O=C(NCC1CCCCC1)c1cc2ccccc2cc1O,-,-,-,74,.,32
Cn1cccc1-c1cc2n(n1)CCC(=O)N2CC(=O)Nc1ccc(F)cc1Cl,-,-,.,.,.,.
SMILES,Sm TGR block,TbPYK inhibitor,LmPK inhibitor,Shiga toxin inh,FBPA Giardia inh,CHX counter
CC1(C)Oc2ccc3ccc(=O)oc3c2C(N2CCCCC2)C1O (centres undefined),35µM,-,-,-,-,-
CCOC(=O)C1=NN(C(=O)c2ccccc2)C(O)(c2ccc(C)cc2)C1 (centres undefined),-,-,-,89,-,45
Cc1cccc(OCc2ccc(-c3nc(C#N)c(NCCN(C)C)o3)o2)c1,-,-,.,.,.,.
CC(C)Oc1ccc(/C(O)=C2/C(=O)C(=O)N(CCN3CCOCC3)C2c2ccccc2)cc1 (centres undefined),-,-,-,112.3,-,25.2
COCCn1c(=O)c(-c2ccccc2)nc2cnc(Nc3cccc(OC)c3)nc21,.,.,.,.,-,.
Cc1nc2sc(C(N)=O)c(N)c2c(C)c1CC(=O)c1ccccc1,-,-,-,92.1,-,29.9
COc1cc(/C=N/Nc2nc3ccccc3[nH]2)cc(OC)c1O,-,-,-,-,-,18
Cc1noc(C)c1-c1cncnc1NCc1ccccc1,.,.,.,.,-,.
COc1ccc2c(c1)SCCC2=O,-,-,-,-,-,-
CCOC(=O)CSc1nc2cc3c(cc2cc1C)OCO3,-,-,-,-,-,-
